MBD2 DNA inh: inhibitors of MBD2 binding to methylated DNA, primary screen, biochemical, TR-FRET, DNA-binding domain, human; MBD2 binding to methylated oligonucleotide; inhibition, % at 4.4 µM; AID 686964, 2013; actives 0.31% (n = 370,000); in the data active means inhibition above about 13%
UHRF1 binding: UHRF1 methylated DNA binding inhibitors, primary screen, counter-screen for MBD2 inhibitor project, biochemical, TR-FRET, human UHRF1, single concentration; E3 ubiquitin-protein ligase UHRF1 (Homo sapiens), Q96T88; UHRF1 binding to methylated oligo; inhibition, % at 4.4 µM; actives 0.75% (n = 370,000); in the data active means inhibition above about 21%;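 further: UHRF1 SRA domain binding a hemimethylated CpG hairpin DNA probe; 0% = median of test compound wells and 100% = reference inhibitor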
Target sequence (Q96T88 whole entry, looked up, the tested form may be a part): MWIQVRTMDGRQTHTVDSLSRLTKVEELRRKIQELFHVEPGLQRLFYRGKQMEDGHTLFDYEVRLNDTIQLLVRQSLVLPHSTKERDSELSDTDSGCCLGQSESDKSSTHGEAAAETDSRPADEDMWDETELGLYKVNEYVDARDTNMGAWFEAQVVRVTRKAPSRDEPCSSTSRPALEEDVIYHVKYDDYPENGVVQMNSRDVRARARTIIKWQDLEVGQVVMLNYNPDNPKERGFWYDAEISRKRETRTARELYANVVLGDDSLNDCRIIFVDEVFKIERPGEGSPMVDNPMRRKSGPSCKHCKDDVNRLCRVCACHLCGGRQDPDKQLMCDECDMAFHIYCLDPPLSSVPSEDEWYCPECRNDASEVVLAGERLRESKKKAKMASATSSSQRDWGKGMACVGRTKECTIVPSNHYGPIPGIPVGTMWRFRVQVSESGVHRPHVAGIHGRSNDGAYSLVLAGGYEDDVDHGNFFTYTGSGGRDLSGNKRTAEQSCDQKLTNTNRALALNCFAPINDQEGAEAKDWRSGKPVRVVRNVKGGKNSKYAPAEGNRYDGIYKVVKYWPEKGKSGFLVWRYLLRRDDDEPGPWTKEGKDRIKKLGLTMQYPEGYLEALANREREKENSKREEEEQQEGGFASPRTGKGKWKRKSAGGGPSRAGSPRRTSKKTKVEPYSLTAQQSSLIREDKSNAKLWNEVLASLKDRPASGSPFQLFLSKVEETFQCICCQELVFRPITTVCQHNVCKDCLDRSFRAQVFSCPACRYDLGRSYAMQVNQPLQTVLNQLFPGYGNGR
PRMT1 FP inh: PRMT1 methyltransferase inhibitors, primary screen, biochemical, fluorescence polarization; Protein arginine N-methyltransferase 1 (Homo sapiens), Q99873; recombinant PRMT1, activity-based probe fluorescence polarization; inhibition, % at 2.79 µM; actives 1.3% (n = 370,000); AID 652257, 2013;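 active means inhibition above about 21% made by adding two undisclosed values, limit read from the data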
PfM18AAP inh-1: PfM18AAP inhibitors, malaria aminopeptidase, primary screen, biochemical, QFRET, recombinant enzyme; M18 aspartyl aminopeptidase (Plasmodium falciparum 3D7); inhibition, % at 7.35 µM; AID 1822, 2009; H-Glu-NHMec fluorogenic cleavage; actives 1.2% (n = 290,000);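 active means inhibition above the campaign mean inhibition over all tested compounds plus 3 SD, cut at about 28% in these data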;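 further: 0% = plate median of test compound wells and 100% = 2 mM ZnCl2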
PfG6PD inh: PfG6PD enzyme inhibitors, primary screen, biochemical, fluorescence intensity, uHTS. AID 504690, 2011. PfGluPho enzyme, NADPH resazurin-diaphorase fluorescence. actives 0.78% (n = 350,000). inhibition, % at 20 µM. glucose-6-phosphate dehydrogenase-6-phosphogluconolactonase (Plasmodium falciparum 3D7);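 active means inhibition reaching at least a set limit at 20 µM in the primary screen, cut at about 59% in these data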;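 further: 0% = DMSO wells with substrate and 100% = DMSO wells lacking glucose-6-phosphate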
PfM18AAP inh-2: PfM18AAP inhibitors, malaria aminopeptidase, confirmation, biochemical, QFRET, recombinant enzyme, triplicate; shares compounds with PfM18AAP inh-1; H-Glu-NHMec fluorogenic cleavage; inhibition, % at 7.35 µM; actives 28% (n = 2,400); AID 2170, 2009;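 active means mean inhibition over replicate wells above the hit cutoff set for the earlier primary screen, cut at about 29% in these data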;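 further: 0% = median of test compound wells and 100% = 2 mM ZnCl2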
CTSL1 counter: cathepsin L1 inhibitors, retest, confirmation, counter-screen for PFM18AAP inhibitor project, biochemical, QFRET, triplicate; shares compounds with PfM18AAP inh-1; purified cathepsin L1, Z-Leu-Arg-MCA fluorescence; inhibition, % at 5.96 µM; 2,400 tested, under 10 active;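 active means average inhibition across replicates above the hit cutoff set in the earlier primary screen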;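 further: 0% = median of test compound wells and 100% = Z-Phe-Ala-diazomethylketone 1 µM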
The depositor's hits bear a star; / = no result shown. The list is not random: actives were taken first. Their share in the collection is about 3.3%.

SMILES	MBD2 DNA inh	UHRF1 binding	PRMT1 FP inh	PfM18AAP inh-1	PfG6PD inh	PfM18AAP inh-2	CTSL1 counter
NC(=O)c1cc(Cc2ccccc2)sc1NC(=O)c1ccco1	2.7	2.2	3.6	34.8*	47.1	-20.8	6.4
O=C(CN1CCN(S(=O)(=O)c2ccc(Br)cc2)CC1)c1ccc(O)c(O)c1	-4.3	0.6	1.6	71.9*	-7.3	40.1*	-1.3
Cc1cccc(C(=O)NC(=S)NNC(=O)c2cccs2)c1	2.4	-5.4	1.1	33.5*	22.3	-27.5	1.7
Cc1ccccc1-c1nnc2n1N=C(c1ccc(O)c(O)c1)CS2	-1.5	5.2	13.8	/	/	/	/
COc1cc(C(C[N+](=O)[O-])c2c(C)cc3ccccn23)ccc1O (stereo not drawn)	-8.9	-3.8	7.5	40.2*	38.8	-13.4	0.4
COc1cccc(/C=N/NC(=O)c2c(C)nc3ccc(Cl)cn23)c1O	4.3	0.0	6.6	16.1	-18.4	/	/
CCc1nnc(NC(=O)CSc2nnc(-c3ccccc3O)o2)s1	-4.9	0.9	2.4	34.3*	-38.2	-17.4	-3.0
CCOC(=O)[C@@]12CCCC3=C1N(CCC3)C(=O)[C@H]2CC(=O)NCCCCc1ccccc1	3.0	-1.0	2.1	/	/	/	/
OCC(O)/C=N/Nc1nc2ccccc2s1 (stereo not drawn)	0.5	2.1	5.2	33.0*	6.0	2.8	-1.6
Cc1ccc(NC(=O)c2cc(-n3cnnc3)ccc2Cl)cc1	-6.8	0.8	-0.2	-1.2	-10.3	/	/
CCCCNC(=O)C[C@H]1C[C@@]2(C(=O)OC)C(=C[C@H](C3CCCC3)O[C@@H]2C)N(Cc2ccc(Cl)cc2Cl)C1=O	-1.3	0.8	3.2	/	/	/	/
OCCCn1c(-c2ccccc2)csc1=Nc1ccccc1	-1.4	0.6	3.3	18.5	1.4	/	/
CCCn1nc(C(=O)Nc2nc(-c3ccccn3)cs2)c2ccccc2c1=O	8.0	-4.2	4.8	/	-9.2	/	/
Clc1ccc([C@H]2OC[C@@]3(CNCC4CC4)CS[C@H](c4ccc(Cl)cc4)N23)cc1	-2.1	-1.4	3.1	/	/	/	/
O=S(=O)(c1ccc(NC(=S)N2CCN(c3ccc(O)cc3)CC2)cc1)N1CCOCC1	0.1	-2.2	0.9	33.7*	50.1	2.2	-4.9
Cc1ccc(S(=O)(=O)N2CCN(C(=O)c3ccc(Br)o3)CC2)c(C)c1	-2.2	-0.9	-0.7	4.4	-7.4	/	/
Cn1c(SC2CCCC2)nnc1-c1ccco1	1.0	-0.3	-1.0	/	/	/	/
O=C(Cc1ccccc1)N1CCC(Oc2cccnc2)CC1	5.8	0.5	-2.8	/	/	/	/
CC(C)(C)OC(=O)N1CCC(C(=O)Nc2cccc(C(=O)NCCCCc3ccccc3)c2)CC1	-0.6	0.6	-0.3	/	0.1	/	/
C=CCN1C(=O)[C@H](CC(=O)N2CCCCC2)[C@@]2(C(=O)OCC)CCCC=C12	1.2	0.3	-0.5	/	/	/	/
COc1cc(CN2CCCCCC2)c([N+](=O)[O-])cc1OC	-1.6	-5.3	0.9	32.6*	24.0	-29.9	-7.1
CC(=O)c1ccc(OC(C)c2nc3ccccc3s2)cc1 (stereo not drawn)	-2.8	-3.1	0.6	4.8	-2.7	/	/
C[C@@H]1COc2cc(N3CCCC3)ccc2S(=O)(=O)N1C	7.7	3.9	4.5	/	/	/	/
COc1ccc(C(=O)c2[nH]c(N)c(C(=O)NCCc3c[nH]c4ccccc34)c2-c2ccc(OC)c(OC)c2)cc1	1.0	-1.0	-1.5	/	/	/	/
COc1ccc(OC)c(S(=O)(=O)N2CCCC(c3noc(-c4ccc(C)cc4)n3)C2)c1 (stereo not drawn)	-2.1	-0.8	-3.8	/	/	/	/
SMILES	MBD2 DNA inh	UHRF1 binding	PRMT1 FP inh	PfM18AAP inh-1	PfG6PD inh	PfM18AAP inh-2	CTSL1 counter
Cc1[nH]nc2c1[C@@H](c1ccccc1[N+](=O)[O-])C(C#N)=C(N)O2	-11.8	-9.3	0.9	35.9*	8.0	10.3	2.8
O=C(Cc1ccc(NS(=O)(=O)c2ccc(Cl)c(Cl)c2)cc1)NCCN1CCOCC1	-1.7	-1.0	-3.8	/	1.4	/	/
O=C(NNc1ccc([N+](=O)[O-])cc1)c1ccco1	0.2	0.6	-0.5	69.4*	45.5	44.8*	4.3
Cc1cccc(OC(=O)CCN2C(=O)C3C4C=CC(C5CC45)C3C2=O)c1C (stereo not drawn)	4.0	9.3	3.7	3.8	6.1	/	/
O=C(NCc1ccco1)c1c(Cl)cccc1Cl	-3.5	1.2	4.1	/	-11.4	/	/
CC1CC(C)CN(S(=O)(=O)c2ccc(C(C)(C)C)cc2)C1 (stereo not drawn)	-1.6	4.5	1.4	15.9	-15.3	/	/
CC(C)=CCc1c(O)ccc2c1OC(c1ccc(O)c(O)c1)CC2=O (stereo not drawn)	6.1	1.4	8.2	61.9*	-1.3	54.7*	0.1
COCc1cc(N2CCNC[C@@H]2C)ccc1N1CCS(=O)(=O)CC1	5.7	9.8	2.6	/	/	/	/
CS(=O)c1ccccc1O (stereo not drawn)	7.1	-0.6	-0.5	12.5	1.4	/	/
CC1(C)CC(=O)c2c(oc3cc(O)c(O)cc23)C1	-1.9	3.9	12.3	83.0*	8.4	73.2*	-6.8
O=C(Nc1ccc(Cl)cc1)OCCn1nnnc1C(c1ccccc1Cl)N1CCOCC1 (stereo not drawn)	-4.3	1.5	-2.2	-1.8	27.0	/	/
CCOC(=O)c1cn(CC(=O)Nc2ccc(OC)cc2OC)nn1	6.3	0.7	-4.5	-5.3	-12.5	/	/
O=C(CC1Sc2ccccc2NC1=O)Nc1cccc(C(=O)O)c1 (stereo not drawn)	0.0	13.9	-2.2	41.3*	9.8	25.5	-3.8
COc1cc(C2C(C#N)=C(N)OC3=C2C(=O)CCC3)cc2c1OCO2 (stereo not drawn)	0.8	-3.8	0.0	34.2*	-6.2	-41.7	-3.9
Nc1nonc1C(=O)NCCNC(=O)c1ccc(Cl)c(Cl)c1	1.0	0.1	-0.4	10.8	0.2	/	/
COC(=O)C1=C(O)/C(=C\c2ccc(O)c(OC)c2)N=C1C	-11.6	-11.0	0.9	54.9*	20.4	-29.6	-3.2
Cc1cccc(C(=O)NNC(=O)c2ccco2)c1O	-5.6	-1.2	0.2	32.3*	-11.5	10.3	-1.3
CC(C)(C)Cc1nnc(NC(=O)CSc2ccccc2)s1	-4.8	2.0	16.9	39.6*	51.2	20.5	2.3
Cn1c(-c2ccc(Cl)nc2)nc2ccccc21	-6.1	-2.4	6.0	33.6*	10.3	-51.1	-2.8
COc1ccc(CN(C)CCCn2cnc3c(OCc4ccccc4)ncnc32)cc1OC	2.5	19.1	2.2	/	-3.8	/	/
O=C(Cn1cncn1)c1ccc(Cl)cc1	0.8	-2.4	-8.9	59.0*	-12.6	35.9*	2.5

From PubChem
